Reference: PubChem BioAssay (NCATS)
Records with an inconclusive call do not appear. Entries that show only a call come without a potency. Active and inactive are the calls of the source. Calls follow the shape of the dose curve; as a rule, active = well fitted cell-killing curve with a large enough effect; inconclusive = small, poorly fitted or top-dose-only effect, or effect the other way; inactive = no such curve, though single readings can be large or run the other way.
Potency is read from the fitted curve at half-maximal effect.

Assay: qHTS assay to identify small molecule inhibitors of chordoma cells - UCH-1 (AID 1259355); also: nearly all actives have a fitted effect of over 55% in size
Details: UCH-1 chordoma viability, CellTiter-Glo, 48 h, combination, with auranofin plus four topoisomerase inhibitors; series mostly up to 46.1 µM
Description: NIH Chemical Genomics Center [NCGC]
Chordoma is a rare and slow growing tumor that can occur anywhere along the spine, from the base of the skull to the tailbone. Current treatment options for chordoma is surgery and radiation therapy for those who are not candidates for surgery. But chordomas tend to return in the same location or surrounding areas of the original tumor after surgery and/or radiation. Chemotherapy can slow down the progression of the tumor. As chordoma is slow growing, the general cytotoxic agents that kill fast growing cells are ineffective, and some patients have been reported to respond to molecularly targeted drugs.
NCATS Pharmaceutical Collection (NPC) containing approximately 3000 clinically approved and investigational drugs were used to screen at 15 concentrations in a chordoma cell lines, UCH-1, to identify small molecule compounds that can inhibit chordoma cell growth.
NCGC Assay Protocol Summary:
Human chordoma cell line UCH-1 was dispensed at 800 per well in 4uL of culture medium into white solid bottom 1536-well plates (Corning Life Sciences, Corning, NY) using a Multidrop Combi (Thermo Scientific, Waltham, MA) dispenser. The assay plates were incubated at 37 C and 5% CO2 for an overnight, and then 23nL of compounds dissolved in DMSO and positive control were transferred using a Pintool station (Wako, San Diego, CA). Compound treatment was followed by the addition of 1uL of the combination compounds (1uM Auranofin, 500nM each of Camptothecin, Doxorubicin, Rubitecan, and Topotecan) and assay medium to each well of the assay plates using Flying Reagent Dispenser (FRD, Aurora Discovery, San Diego, CA). The assay plates were incubated at 37 C and 5% CO2 for 48hr. Then 5uL of CellTiter-Glo reagent (Promega Corporation, Madison, WI) was added to each well of the assay plates using FRD. After 30min incubation at room temperature, the luminescence signal was quantified using a ViewLux plate reader (PerkinElmer, Shelton, CT).
With Nc1nc(N)c(-c2ccccc2)s1 the Potency was “inactive”. In the case of CC(C)Nc1cccnc1N1CCN(C(=O)c2cc3cc(NS(C)(=O)=O)ccc3[nH]2)CC1, the Potency is reported as “inactive”. With CC1(C)OC[C@@H]2O[C@@]3(C(=O)O)OC(C)(C)O[C@H]3[C@@H]2O1 the Potency was “inactive”. For CN1CCN(c2c(F)cc3c(=O)c(C(=O)O)cn4c3c2SCC4)CC1, the Potency was “inactive”. In the case of CC(C)n1c(/C=C/[C@@H](O)C[C@@H](O)CC(=O)O)c(-c2ccc(F)cc2)c2ccccc21, the Potency is reported as “inactive”. In the case of Nc1nc(Cl)nc2c1ncn2[C@@H]1O[C@H](CO)[C@@H](O)[C@@H]1F, the Potency is reported as “inactive”. For C=C[C@@]1(C)CC(=O)[C@]2(O)[C@@]3(C)[C@@H](O)CCC(C)(C)[C@@H]3[C@H](O)[C@H](OC(C)=O)[C@@]2(C)O1, the Potency was “inactive”. With CCN(CC)CCOC(=O)C(Cc1cccc2ccccc12)CC1CCCO1 (stereo not given) the Potency was “inactive”. With O=C(Nc1ncc([N+](=O)[O-])s1)c1cccs1 the Potency was 14.1 µM (active). In the case of CN(C)CCOC(=O)C(c1ccccc1)C1(O)CCCC1 (stereo not given), the Potency is reported as “inactive”. In the case of CC(=O)N[C@@H](CCC(=O)O)C(=O)O, the Potency is reported as “inactive”. For COc1cc(O)c(C(=O)c2ccccc2)cc1S(=O)(=O)O, the Potency was “inactive”. For C=C[C@H]1CN2CC[C@H]1C[C@@H]2[C@@H](O)c1ccnc2ccc(OC)cc12, the Potency was “inactive”. In the case of COc1ccc(CCN(C)CCCN2CCc3cc(OC)c(OC)cc3CC2=O)cc1OC, the Potency is reported as “inactive”. With OC1C(O)C(O)C(O)C(O)C1O (stereo not given) the Potency was “inactive”. For CC(=O)Nc1ccc(OC(=O)c2ccccc2OC(C)=O)cc1, the Potency was “inactive”. In the case of O=C(O)P(=O)(O)O, the Potency is reported as “inactive”. In the case of O=C1c2cccc3c2[C@H](CCC3)CN1[C@@H]1CN2CCC1CC2, the Potency is reported as “inactive”. For Cc1cccc(C)c1NC(=O)CN1CCCCCC1, the Potency was “inactive”. For CCNC(=O)/C=C/c1cccc(Br)c1, the Potency was “inactive”. With CC(=C(CCOC(=O)C(C)C)SSC(CCOC(=O)C(C)C)=C(C)N(C=O)Cc1cnc(C)nc1N)N(C=O)Cc1cnc(C)nc1N the Potency was “inactive”. With CC(=O)OCC(=O)[C@H]1CC[C@H]2[C@@H]3CCC4=CC(=O)CC[C@]4(C)[C@H]3CC[C@]12C the Potency was “inactive”. For Cc1ccc(O)c([C@H](CCN(C(C)C)C(C)C)c2ccccc2)c1, the Potency was “inactive”. For CCN1CCN(C(=O)N[C@@H](C(=O)N[C@@H]2C(=O)N3C(C(=O)O)=C(CSc4nnnn4C)CS[C@H]23)c2ccc(O)cc2)C(=O)C1=O, the Potency was “inactive”. For NCCNc1cccc2ccccc12, the Potency was “inactive”. In the case of CCCCC(CC)CN1CN(CC(CC)CCCC)CC(C)(N)C1 (stereo not given), the Potency is reported as “inactive”. In the case of O=C(CN1CCN(Cc2ccc3c(c2)OCO3)CC1)N1c2ccccc2Sc2ccccc21, the Potency is reported as “inactive”. In the case of CCOc1ccc(NC(C)=O)cc1, the Potency is reported as “inactive”. With CCCCCCCC/C=C\CCCCCCCCN the Potency was “inactive”. In the case of OCc1ccccn1, the Potency is reported as “inactive”. In the case of Clc1cccc(C(c2ccc3nc[nH]c3c2)n2ccnc2)c1 (stereo not given), the Potency is reported as “inactive”. In the case of Oc1ccc(Cl)cc1Cc1cc(Cl)ccc1O, the Potency is reported as “inactive”. For O=S(c1cc(Cl)cc(Cl)c1O)c1cc(Cl)cc(Cl)c1O, the Potency was “inactive”. With Cc1cc(-c2ccccc2)nnc1NCCN1CCOCC1 the Potency was “inactive”. With CN=C(N)NCCC[C@H](N)C(=O)O the Potency was “inactive”. With CN1CCC[C@@H]1CCO[C@](C)(c1ccccc1)c1ccc(Cl)cc1 the Potency was “inactive”. With CCO[C@@H]1O[C@H](C(COCc2ccccc2)OCc2ccccc2)[C@H](OCc2ccccc2)[C@H]1O (stereo not given in full) the Potency was “inactive”. In the case of CC[C@H](c1ccc(O)cc1)[C@@H](CC)c1ccc(O)cc1, the Potency is reported as “inactive”. For CCOc1ccccc1OCCN[C@H](C)Cc1ccc(OC)c(S(N)(=O)=O)c1, the Potency was “inactive”. With CC(C)NCC(O)c1ccc2ccccc2c1 (stereo not given) the Potency was “inactive”.
